MCF10A rereplic: induces DNA re-replication in MCF 10a normal breast cells; Potency, µM (top dose mostly 46.1 µM), inactives show at the top dose activity, positive = re-replication, hits mostly activators; hit rate 2.9% among 350,000; MCF 10A DNA re-replication, Hoechst nuclear intensity, 48 h; AID 624296; further: % of control where 0% means no effect; nearly all actives have a fitted effect of over 50% in size
KB-3-1 tox: kills parental KB-3-1 adenocarcinoma cells | hit rate 1.4% among 400,000 | KB-3-1 viability, CellTiter-Glo ATP luminescence, 72 h | Potency, µM (series often up to 46.1 µM), actives largely listed as cytotoxic; further: on the % scale 0 is the no-effect control and ±100 the full control effect; nearly all actives have a fitted effect of over 60% in size
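Parental KB-3-1 adenocarcinoma cells in phenol-red-free DMEM with 10% FBS were pin-treated with compounds at several concentrations, incubated 72 h at 37 °C, and viability read by CellTiter-Glo luminescence; concentration-effect curves were fitted after normalization.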
KB-V1 cytotox: KB-V1 MDR subline cytotoxicity | KB-V1 MDR cells viability, CellTiter-Glo, 72 h | Potency, µM (series often up to 46.1 µM), most hits filed as cytotoxic | hit rate 3.4% among 400,000 | AID 1347076; further: on the % scale 0 is the no-effect control and ±100 the full control effect; nearly all actives have a fitted effect of over 60% in size
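Following 72 h at 37 degrees C with compound, KB-V1 cell viability was read by CellTiter-Glo luminescence, medium being phenol-red-free DMEM plus 10% FBS; concentration-response parameters came from normalized, curve-fitted qHTS data.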
SW480 rerep: induces DNA re-replication in SW480 colon adenocarcinoma cells | SW480 DNA re-replication, Hoechst DNA content imaging, 48 h | Potency, µM (top dose mostly 46.1 µM), for the others: at the top dose re-replication activation, usual class: activators | hit rate 1.8% among 340,000 | AID 624297; further: % of control where 0% means no effect; nearly all actives have a fitted effect of over 55% in size
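Readout is total intensity of Hoechst-stained nuclei, excited at 405 nm and collected at 500-530 nm. Compound treatment lasted 48 hr at 37 C in 5% CO2 before staining.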
HT1080-NT tox: kills 2HG-producing HT-1080-NT fibrosarcoma cells. HT-1080-NT fibrosarcoma viability, CellTiter-Glo ATP luminescence, 48 h. Potency, µM (titrated, usually from 46.1 µM), for the others: top-dose activity, negative = less viability, usual class: cytotoxic. hit rate 1.6% among 360,000. AID 686970;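 further: NT is the 2HG producing partner of a matched IDH1 knockdown line; 0% = DMSO-treated cells and -100% = media-only wells without cells; nearly all actives have a fitted effect of over 55% in size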
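Fibrosarcoma NT cells, 750 per well in 5% FBS RPMI, were exposed to compound for 48 hours. Viability: CellTiter-Glo luminescence.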
HT1080 IDH1KD tx: toxicity to HT-1080 IDH1 knockdown cells (counter line) | HT-1080 IDH1 knockdown viability, ATP luminescence, 48 h | hit rate 2% among 360,000 | Potency, µM (titrated, usually from 46.1 µM), for inactives: top-dose activity, negative = toxicity, usual class: cytotoxic | AID 686971;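 further: 0% = DMSO wells and -100% = cell-free medium wells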
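HT-1080-IDH1KD cells (IDH1 knocked down), 750/well in RPMI with 5% FBS, treated with compound 48 h at 37 degrees C. Viability by CellTiter-Glo luminescence, normalised to DMSO and no-cell wells; concentration-response curves classed.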
Active calls of the source: *. Hits are enriched below; roughly 8% of the tested compounds scored in any of these assays. The call rests on the fitted dose curve; in most records, active means well fitted curve in the direction sought with a large enough effect; inconclusive means small, poorly fitted or top-dose-only effect, or another doubt; inactive means no such curve, though single readings can be large; an effect the other way counts as inactive or inconclusive. Potency means the concentration at half of the fitted maximal effect.

For CCOc1cc(/C=C2\C(=N)N3N=C(S(C)(=O)=O)SC3=NC2=O)ccc1OCCOc1cccc(OC)c1 the results were MCF10A rereplic 23µM*, KB-3-1 tox inactive, KB-V1 cytotox inactive, SW480 rerep 6%, HT1080-NT tox inconclusive and HT1080 IDH1KD tx -21%.
Screening O=C(NCCc1ccccc1)Nc1ccc(Cl)cc1 returned MCF10A rereplic -5%, KB-3-1 tox inactive, KB-V1 cytotox inactive, SW480 rerep 1%, HT1080-NT tox 9% and HT1080 IDH1KD tx 6%.
`CC1(C)CC(N2CCN(c3ccccc3)CC2)=CC(=[N+]2CCCC2)C1` gave MCF10A rereplic 2%, KB-3-1 tox 12µM*, KB-V1 cytotox inactive, SW480 rerep 3%, HT1080-NT tox 1.1µM* and HT1080 IDH1KD tx 14µM*.
CC1(C(=O)NS(=O)(=O)c2cccc(F)c2)CCN1C(=O)C/C=C/c1ccccc1 (centres undefined) was read as KB-3-1 tox inactive, KB-V1 cytotox inactive, HT1080-NT tox 9% and HT1080 IDH1KD tx 21%.
Screening CC(C)n1c(=N)c(C(=O)NCc2ccccc2)cc2c(=O)n3ccccc3nc21 returned KB-3-1 tox inactive and KB-V1 cytotox inactive.
Cc1onc(-c2ccccc2)c1C(=O)N1CCN(S(=O)(=O)c2ccccc2Br)CC1 was read as MCF10A rereplic inconclusive, KB-3-1 tox inactive, KB-V1 cytotox inconclusive, SW480 rerep -7%, HT1080-NT tox 0% and HT1080 IDH1KD tx 7%.
`CC(=O)OCC(=O)Nc1ccc(SC(F)F)cc1` gave MCF10A rereplic 1%, KB-3-1 tox inactive, KB-V1 cytotox inactive, SW480 rerep -9%, HT1080-NT tox -1% and HT1080 IDH1KD tx 14%.
Screening O=C(CN1CCN(c2ccccc2F)CC1)NCc1ccc(Cl)cc1 returned MCF10A rereplic -12%, KB-3-1 tox inactive, KB-V1 cytotox inactive, SW480 rerep inconclusive, HT1080-NT tox -9% and HT1080 IDH1KD tx -18%.
For CCCCC(O)(c1ccccc1)C(CN1CCOCC1)c1ccccc1 (centres undefined) the results were MCF10A rereplic -9%, KB-3-1 tox inactive, KB-V1 cytotox inactive, SW480 rerep -2%, HT1080-NT tox -6% and HT1080 IDH1KD tx -7%.
For CC(=O)C1=C(C)OC(N)=C(C#N)C1c1cccc([N+](=O)[O-])c1 (centres undefined) the results were MCF10A rereplic -6%, KB-3-1 tox inactive, KB-V1 cytotox inactive, SW480 rerep 0%, HT1080-NT tox -3% and HT1080 IDH1KD tx -9%.
CCc1nnc(NC(=O)CSc2nnc(COc3ccccc3)n2-c2ccc(C)cc2)s1 was read as MCF10A rereplic 5%, KB-3-1 tox inactive, KB-V1 cytotox inactive, SW480 rerep 6%, HT1080-NT tox 9% and HT1080 IDH1KD tx 4%.
Cc1ccc(C(C(=O)NC2CCCC2)N(C(=O)Cc2cccs2)c2ccc3c(c2)OCCO3)cc1 (centres undefined) was read as MCF10A rereplic 4%, KB-3-1 tox inactive, KB-V1 cytotox 21µM*, SW480 rerep inconclusive, HT1080-NT tox -7% and HT1080 IDH1KD tx -13%.
Screening N#Cc1c(N2CCCC2)nc(N)c2c(N)nc(N3CCCC3)cc12 returned MCF10A rereplic inconclusive, KB-3-1 tox inconclusive, KB-V1 cytotox 0.73µM*, SW480 rerep inconclusive, HT1080-NT tox -20% and HT1080 IDH1KD tx -26%.
For O=C(NC1=C(NC2CCS(=O)(=O)C2)C(=O)c2ccccc2C1=O)c1ccccc1 (centres undefined) the results were MCF10A rereplic inconclusive, KB-3-1 tox inconclusive, KB-V1 cytotox inconclusive, SW480 rerep inconclusive, HT1080-NT tox 15µM* and HT1080 IDH1KD tx 18µM*.
COc1cccc(CNc2nc3cc(-c4cccc(Cl)c4)sc3c(=O)n2C)c1OC was read as KB-3-1 tox 15µM*, KB-V1 cytotox 8.2µM*, HT1080-NT tox -4% and HT1080 IDH1KD tx -7%.
CCC(=O)N1CCc2cc(Br)cc(S(=O)(=O)N3CCCCCC3)c21 was read as MCF10A rereplic 9%, KB-3-1 tox inactive, KB-V1 cytotox inconclusive, SW480 rerep -7%, HT1080-NT tox -9% and HT1080 IDH1KD tx -2%.

Assay outcomes deposited in PubChem by National Center for Advancing Translational Sciences (NCATS).
